# In ChEMBL document CHEMBL3988442, “University of Dundee, Small-Polar-MMV Screening Library” (2021):
# In all, about 48,000 compounds went through this assay and about 13,000 (27%) showed an effect of 50% or more. The list shows a part of the results.
# System: Wolbachia pipientis
# Test: Anti-Wolbachia Cell-Based Screen
# Format: functional
# Parameters: scale not given: in the data most compounds retested in dose-response had high values
# Conditions: 5 µM
row,Compound,Percent Effect [%]
1,CCN1CCCC1(C)c1nc(C)cc(N)n1 (configuration not stated),113.3
2,O=C(CCc1nc2cccnc2[nH]1)NCc1cccnc1,5.887
3,CC(C)N(CCS(C)(=O)=O)Cc1csc(-c2ccccc2F)n1,-5.187
4,COc1cc(C(C)=O)ccc1SCC(=O)Nc1ccccn1,-8.38
5,CC(C)(C)OC(=O)NCC1CCN(C(=O)c2cc(Cl)c[nH]2)CC1,10.1
6,CC(Cn1ccnc1)NC(=O)N1CCN(Cc2cccs2)CC1 (configuration not stated),97.63
7,Nc1nc2nc(C3CCCN(C(=O)c4cnccn4)C3)ccc2s1 (configuration not stated),126
8,CCC[C@@H]1CN(Cc2cc3c(cc2OC)OCO3)C[C@H]1C(=O)O,5.15
9,CC(C)n1ccnc1C1CCCN(c2ccncc2F)C1 (configuration not stated),20.23
10,O=C(Cn1c(=O)n(Cc2ccco2)c2ncccc21)NC1CCCCC1,-5.913
11,Cc1nccn1-c1ccc(CNS(=O)(=O)N2CCCC(C)C2)cn1 (configuration not stated),-3.486
12,COCCC1CCCCN1C(=O)c1coc(COc2ccccc2F)n1 (configuration not stated),108.5
13,Cc1cnn(CC2CCCN2C(=O)c2cccc(F)c2F)c1 (configuration not stated),121.1
14,CC(C)c1nn(C)c(Cl)c1CNCC(O)c1cccc(F)c1.Cl (configuration not stated),10.68
15,O=c1n(Cc2ccc(F)cc2)nc2ncccn12,93
16,O=C(c1cccnc1N1CCOC(c2ccc(Cl)cc2)C1)N1CCCC1 (configuration not stated),19.68
17,CC(C)NC(=O)c1cc(-c2ccc(S(C)(=O)=O)cc2)c2cnn(C)c2n1,110.4
18,COc1cc2c(cc1CNC(=O)C(C)n1ccnc1C(C)C)OCCO2 (configuration not stated),-1.746
19,O=C(CCc1ccccc1F)NS(=O)(=O)c1ccc2c(c1)OCCCO2,3.529
20,C=C(C)COc1cccc(C(=O)N(CC)Cc2nccn2C)c1,0.123
21,O=C(c1ccc(NCc2ccco2)nc1)N1CCc2ccccc21,16.32

row,Compound,Percent Effect [%]
1,O=C(N[C@@H]1CN(c2ncccn2)C[C@@H]2CCCO[C@@H]21)c1ccncc1.O=C(O)C(F)(F)F.O=C(O)C(F)(F)F,-5.975
2,Cc1nc(N)cc(NCc2csc(N(C)C)n2)n1,-17.8
3,Cc1cnn(CC2CCCN2C(=O)c2n[nH]c(=O)c3ccccc23)c1 (configuration not stated),115
4,Cc1n[nH]c(C2CN(Cc3csc(C4CC4)n3)CCO2)n1 (configuration not stated),-12.76
5,CC(C)c1nc(CN(C)C(=O)C2CC(=O)N(Cc3ccncc3)C2)cs1 (configuration not stated),6.051
6,CS(=O)(=O)N1CCC(NC(=O)COc2ccc(Br)cc2Cl)CC1,124.9
7,NC(=O)C(CNC(=O)CCc1ccsc1)Cc1ccc(F)cc1 (configuration not stated),115.1
8,CC1CN(C(=O)NCc2cnn(-c3ccc(F)cc3F)c2)CCO1 (configuration not stated),-3.691
9,CN(Cc1cccs1)C(=O)CN1C(=O)c2cc(Cl)c(Cl)cc2C1=O,78.58
10,Cc1ccc(C(=O)N2C[C@@H]3CN(S(C)(=O)=O)CCO[C@@H]3C2)s1,-10.28
11,Cc1cc(C(=O)N2CCCC(C)C2)ccc1NCC(=O)N1CCOCC1 (configuration not stated),106.6
12,Cc1ccc(NC(=O)CNC(C)CN2CCCCC2)c(F)c1 (configuration not stated),7.732
13,Cc1nc(CNC(=O)NC2CCCN(c3ncccn3)C2)cs1 (configuration not stated),115.1
14,O=C(CC1CC2(CCNCC2)c2ccccc21)NCC1CC1 (configuration not stated),105
15,Cc1csc2ncc(-c3ccnc(NC4CCOCC4)n3)c(=O)n12,88.01
16,Cc1nn(-c2ccccc2)nc1C(=O)NCC(c1ccco1)N(C)C (configuration not stated),-4.253
17,CCc1ccc(OCC(O)CN2CCN(CC)CC2)cc1 (configuration not stated),71.19
18,COC(=O)C1=NOC(Cc2cc(OC)c3c(c2)OCO3)C1 (configuration not stated),94.65
19,CCc1noc(CNc2ccc(F)cc2OCC2CC2)n1,-5.752
20,Cc1cc(CNC(=O)NC(C)c2ccncc2)no1 (configuration not stated),-0.1893
21,CC(=O)Nc1nc(COc2nc(C)no2)cs1,-3.939

row,Compound,Percent Effect [%]
1,Cc1cc(C(=O)NCCC2CCN(C)CC2)ccc1N(C)S(C)(=O)=O,-18.47
2,Cn1ccnc1CN1C[C@@H](CN2CCC(CO)CC2)[C@@H](CO)C1,-24.97
3,Cc1nc(CN2CCC3(CC2)NC(=O)CC3c2cccnc2)cs1 (configuration not stated),101
4,CCc1nc(CNc2nc3c(s2)c(C)nn3C)cs1,-39.2
5,CCS(=O)(=O)N1CC[C@@H]2[C@H](CC1)N(CC(C)C)CCS2(=O)=O.O=C(O)C(F)(F)F,-5.407
6,O=C(CN1CCCCC1)NCc1cccnc1-n1cnc2ccccc21,-3.687
7,Cn1cc(NC(=O)N2CCC(c3ccccc3)CC2)ccc1=O,-11.38
8,CO[C@H]1COCCN(C(=O)c2ccc(C#N)cc2)C1,6.544
9,CCn1cc(CN(C)S(=O)(=O)c2cc(Cl)ccc2Cl)cn1,2.949
10,O=C(O)C(F)(F)F.c1csc(CN2CCc3onc(Cn4cccc4)c3C2)c1,-13.64
11,Cc1ccccc1C(O)CNC(=O)Cc1ccc(F)cc1 (configuration not stated),-16.74
12,O=C(O)C1CN(Cc2cccc(-c3ccccn3)c2)CCO1 (configuration not stated),102.3
13,COc1ccc(Oc2cncc(C3CCCN3C(C)=O)n2)cc1 (configuration not stated),-16.34
14,CC(C)n1cnnc1CN(C)Cc1ccc(CO)o1,-7.369
15,Cc1nn(C)c(C)c1NC(=O)CN1CCc2c(nc(C3CC3)n2C)C1,-19.95
16,O=C(NCC(O)c1cccc(F)c1)c1cccnc1O (configuration not stated),-4.303
17,Cc1nc(C)n(CC2CCCCN2c2ccnc(-c3ccccc3)n2)n1 (configuration not stated),-2.922
18,CCn1nc(C)c(CCNC(=O)C2CCCN(C(=O)N(C)C)C2)c1C (configuration not stated),-3.526
19,CC(C)c1nnc(NC(=O)NCc2ccc(CO)c(F)c2)s1,-3.606
20,O=C(CNc1cc(Br)ccc1Br)NC1CCS(=O)(=O)C1 (configuration not stated),-18.44
